About 83,000 compounds went through this panel and 20% of them were active in at least one assay; those are over-represented in the sample as a whole.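 Interpretation: 100, growth as untreated; towards 0, rising growth inhibition; 0, no net growth; 0 to -100, cell death. Compounds scoring below 10 were considered active.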 Unmarked numbers belong to inactive results. Activity calls are given as the source filed them.

The first test deals with 786-0 renal. Put plainly: NCI-60 one-dose screen, 48 h (100 = growth as untreated, 0 = no growth, -100 = all killed). The note with it: 10 µM unless noted.
In the case of `COc1ccc(C2(SCCNCc3cc(N(C)C)ccn3)c3ccccc3C=Cc3ccccc32)cc1`, the growth was 23.5%. Same read-out and setting: for `N/C(=N\c1nc2ccccc2s1)NC(=O)Nc1ccccc1Br` the value was -24.9% (active); for `COc1ccc(C2=NN(c3ccccc3)C(c3ccc(OC)c(OCc4ccccc4)c3)C2)cc1OC` (centres undefined), 90.9%. Still for that read-out and setting: for `CC1=C(C(=O)c2ccccc2)C(c2ccc(-n3cncn3)cc2)n2c(nc3ccccc32)N1` (centres undefined) the value was 96.8%. For `CN(C)CCCNC(=O)c1cc(NC(=O)c2cc(NC(=O)c3ccc(C#Cc4ccccc4)cc3)cn2C)cn1C`, the growth was -86.9% (active).

For the compound `COc1cccc(/C=C/c2nc3ccccc3c(=O)n2CC(=O)Nc2ccc(Cl)cc2)c1`, the growth was 9.62% (active).

A further test deals with COLO 205 colon. The description is as above. Conditions: 10 µM unless noted.
In the case of `COC(=O)C[C@](O)(CCCC(C)(C)O)C(=O)O[C@H]1C(OC)=C[C@@]23CCCN2CCc2cc4c(cc2[C@@H]13)OCO4`, the growth is -42.3% (active). Consider `COc1cc(/C=C2\C(=N)N=C(SCc3nc4ccccc4[nH]3)NC2=O)ccc1O`, for which the growth is 110%. As for `N/C(=N\N=C\c1ccc([N+](=O)[O-])cc1)c1c(N)nc(=S)[nH]c1-c1ccc(Cl)cc1Cl`, the growth is 115%. As for `CC1(c2cc3cc(Cl)ccc3oc2=O)NC(=O)c2c(/C=C/C(=O)OC3CC4CCC3(C)C4(C)C)cccc2N1` (centres undefined), the growth was 48.8%. For `O=C(N=Nc1c(O)[nH]c2ccc(Cl)cc12)c1ccc2nc(-c3ccccc3)[nH]c2c1`, the growth was 62%.

Turning to `O=C(O)c1cccc(-c2ccc(/C=N/NC(=O)c3[nH]c4ccc(Br)cc4c3-c3ccccc3)o2)c1`, the growth is 114%. Take `CC1(C)CC[C@]2(C(=O)Nc3ccccc3)CC[C@]3(C)C(=CCC4[C@@]5(C)C[C@@H](O)[C@H](O)[C@@](C)(CO)C5CC[C@]43C)C2C1` (some centres undefined): the growth is 31.6%.

In the case of `O=c1[nH]c2ccccc2cc1CSc1cccc(Nc2nccc(-c3ccc4ccccc4c3)n2)c1`, the growth was 102%. Still for that read-out and setting: the same measure for `Clc1cccc(N/N=C/c2c[nH]c3ccc(Br)cc23)n1`: 31.9%; for `CSc1ccc(NC(=O)c2ccc3nnn(/C(C#N)=C/c4ccccn4)c3c2)cc1`: -88.4% (active). On the same count and under the same terms, for `Cc1c(C(=O)NNC(=O)c2ccc(Cl)cc2)nnn1-c1ccc(Cl)cc1` the value was 97.2%.

On to `CN(C)c1nc(NCCNS(=O)(=O)c2ccc(C(=O)/C=C/c3ccc(F)cc3)cc2)nc(Nc2ccc(F)cc2)n1`, for which the growth was -85.7% (active). Consider `CNC(=O)c1cc(Oc2ccc3nc(NC(=O)Nc4cccc(OC(F)(F)F)c4)sc3c2)ccn1`, for which the growth is 68.2%. On the same count and under the same terms, for `CC(C)(C)OC(=O)/C=C/c1cccc2c1C(=O)NC(C)(c1cc3cc(Cl)ccc3oc1=O)N2` (centres undefined) the value was 19.4%. On the same count and under the same terms, for `Cc1ccc(C2CC(c3ccc(S(=O)(=O)NCCNc4nc(Nc5ccc(F)cc5)nc(N(C)C)n4)cc3)=Nc3c(N)nc(N)nc3N2)cc1` (centres undefined) the value was 54.8%. `CC1=C(C(=O)OC(C)C)C(c2cccc(O)c2)NC(=S)N1` (centres undefined): the growth was 107%. On the same count and under the same terms, for `C[C@H](Nc1nc(NCCc2ccccc2)nc2ccccc12)c1ccccc1` the value was -93.7% (active); for `COc1ccc(-c2c(Nn3cnnn3)no[n+]2[O-])cc1`, 55.1%; for `Cn1cc(NC(=O)c2cc(NC(=O)c3ccc(C#Cc4ccccc4)cc3)cn2C)cc1C(=O)NCCCN1CCOCC1`, -78.7% (active).

Consider `COc1cc(NC(=O)c2cccc(C3CCc4c(cc(OC)c(OC)c4OC)O3)c2)cc(OC)c1OC` (centres undefined), for which the growth was 3.7% (active). Take `COc1ccc(-c2nnc3ccc(N/N=C/c4ccc(C)cc4)nn23)cc1`: the growth was 79.9%.

Regarding `Cc1ccc(-n2c(-c3cc4ccccc4nc3Cl)noc2=O)cc1`, the growth was 103%. In the case of `CC(=O)Oc1ccccc1C(=O)[Se]CC(=O)Nc1cccc(C(F)(F)F)c1`, the growth is 19.7%. Still for that read-out and setting: the same measure for `N#Cc1c(-c2ccccc2Cl)cc(-c2ccc3ccccc3c2)[nH]c1=O`: 108%; for `CCCCNC(=S)Nc1ccc(OCc2nc3ccccc3[nH]2)cc1`: 95.6%; for `COc1ccc(-c2nc3cc(C)ccc3n2CC(=O)N=Nc2c(O)[nH]c3ccccc23)cc1`: 7.85% (active). On the same count and under the same terms, for `COc1ccc(-c2nc3ccc(C(=O)NN4C(=O)c5ccc([N+](=O)[O-])cc5C4=O)cc3[nH]2)cc1` the value was 105%; for `O=c1oc2ccccc2cc1-c1csc(N=Nc2c(O)[nH]c3ccc(Cl)cc23)n1`, 136%; for `CN(C)c1ccnc(CNCCSC2(c3ccccc3)c3ccccc3C=Cc3ccccc32)c1`, -84.7% (active). Same read-out and setting: for `COc1cc2c(c(OC)c1OC)C(=O)CC(c1cccc(NC(=O)c3cc(NC(=O)[C@@H](N)CO)ccc3C)c1)O2` (some centres undefined) the value was 131%; for `COc1ccc(C(=O)/C=C/c2c(F)cccc2Cl)cc1S(N)(=O)=O`, -84.7% (active); for `O=C(Nc1cccc(-n2cnc3cc(-c4ccc(O)cc4)ccc32)c1)C1CC1`, 34.2%. `COc1ccc(C2(SCCNCc3cc(N(C)C)ccn3)c3ccccc3C=Cc3ccccc32)cc1`: the growth is -29.8% (active).

With `N/C(=N\c1nc2ccccc2s1)NC(=O)Nc1ccccc1Br`, the growth was -72.6% (active). The same measure, in the same setting: the same measure for `COc1ccc(C2=NN(c3ccccc3)C(c3ccc(OC)c(OCc4ccccc4)c3)C2)cc1OC` (centres undefined): 115%. Take `CC1=C(C(=O)c2ccccc2)C(c2ccc(-n3cncn3)cc2)n2c(nc3ccccc32)N1` (centres undefined): the growth was 95.4%. On the same count and under the same terms, for `CN(C)CCCNC(=O)c1cc(NC(=O)c2cc(NC(=O)c3ccc(C#Cc4ccccc4)cc3)cn2C)cn1C` the value was -74.9% (active); for `COc1cccc(/C=C/c2nc3ccccc3c(=O)n2CC(=O)Nc2ccc(Cl)cc2)c1`, 86.4%.
